# Source: publication PMC7862700, “An all-to-all approach to the identification of sequence-specific readers for epigenetic DNA modifications on cytosine”
# Assays:
# Assay in all cases: DAPPL (digital affinity profiling via proximity ligation, sequencing); 10 mM Tris-HCl pH 7.5, 50 mM NaCl, 1 mM DTT, 4% glycerol, room temperature, 30 min; GST-TFs on glutathione beads, 16-mer random dsDNA library, 0.1% formaldehyde crosslink after washing; high values mean tight binding
# [1] = target: T1, FLI1 (Homo sapiens, UniProt Q01543 1-452); settings: protein: recombinant; tags: N-terminal GST; dsDNA, one strand shown
# T1 sequence: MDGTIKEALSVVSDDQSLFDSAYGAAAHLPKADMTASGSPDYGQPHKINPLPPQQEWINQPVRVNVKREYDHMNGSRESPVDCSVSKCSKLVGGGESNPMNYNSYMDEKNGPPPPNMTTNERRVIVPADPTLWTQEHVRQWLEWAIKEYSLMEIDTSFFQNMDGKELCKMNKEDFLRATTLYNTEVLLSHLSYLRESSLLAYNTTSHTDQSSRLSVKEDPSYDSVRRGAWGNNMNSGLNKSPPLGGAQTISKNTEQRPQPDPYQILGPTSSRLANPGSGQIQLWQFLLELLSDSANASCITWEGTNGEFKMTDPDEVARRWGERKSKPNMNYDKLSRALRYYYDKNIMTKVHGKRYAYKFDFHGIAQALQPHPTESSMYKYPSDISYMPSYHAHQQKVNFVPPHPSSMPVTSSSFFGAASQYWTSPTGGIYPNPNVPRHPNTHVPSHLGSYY
# Method in brief: (§1)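 Binding signal is given per hexamer as its read frequency for a factor divided by its frequency in the tag-only sample. GST-fused human transcription factors were expressed in yeast, captured on glutathione beads, barcoded with DNA and pooled with that sample, then incubated with 200 nmole of a 16-mer random double-stranded DNA library in Tris/NaCl/DTT/glycerol buffer for 30 min at room temperature. The pools were then washed, crosslinked, proximity-ligated, amplified by PCR and sequenced on an Illumina NextSeq500.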
# [2] = target: T2, ELK1 (Homo sapiens, UniProt P19419 1-428); settings: protein: recombinant; tags: N-terminal GST; dsDNA, one strand shown
# T2 sequence: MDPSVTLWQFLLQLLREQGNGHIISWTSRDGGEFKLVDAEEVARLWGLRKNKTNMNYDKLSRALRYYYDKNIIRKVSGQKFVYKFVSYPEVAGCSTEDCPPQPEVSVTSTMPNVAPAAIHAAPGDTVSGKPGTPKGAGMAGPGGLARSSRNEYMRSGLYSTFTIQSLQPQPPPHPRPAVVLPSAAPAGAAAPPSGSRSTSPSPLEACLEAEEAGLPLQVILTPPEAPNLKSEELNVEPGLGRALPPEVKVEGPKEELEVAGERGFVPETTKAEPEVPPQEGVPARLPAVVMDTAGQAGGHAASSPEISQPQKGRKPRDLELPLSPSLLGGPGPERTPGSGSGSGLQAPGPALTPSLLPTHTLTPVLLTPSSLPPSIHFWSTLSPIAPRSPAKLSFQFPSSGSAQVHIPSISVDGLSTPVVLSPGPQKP
# Method in brief: as §1
# [3] = target: T3, GABPA (Homo sapiens, UniProt Q06546 1-454); settings: protein: recombinant; tags: N-terminal GST; dsDNA, one strand shown
# T3 sequence: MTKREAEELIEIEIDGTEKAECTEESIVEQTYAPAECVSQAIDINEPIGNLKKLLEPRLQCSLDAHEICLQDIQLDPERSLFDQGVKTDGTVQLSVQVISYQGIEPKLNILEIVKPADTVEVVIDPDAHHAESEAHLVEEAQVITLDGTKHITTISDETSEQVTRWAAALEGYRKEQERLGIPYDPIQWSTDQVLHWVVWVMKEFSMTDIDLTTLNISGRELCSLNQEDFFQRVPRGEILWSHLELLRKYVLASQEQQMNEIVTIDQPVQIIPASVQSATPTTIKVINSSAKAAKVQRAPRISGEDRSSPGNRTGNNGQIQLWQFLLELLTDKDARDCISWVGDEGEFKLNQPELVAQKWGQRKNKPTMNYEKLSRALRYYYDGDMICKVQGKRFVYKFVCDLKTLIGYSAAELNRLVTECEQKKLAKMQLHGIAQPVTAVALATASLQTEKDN
# Method in brief: as §1
# [4] = target: T4, ERG (Homo sapiens, UniProt P11308 1-479); settings: protein: recombinant; tags: N-terminal GST; dsDNA, one strand shown
# T4 sequence: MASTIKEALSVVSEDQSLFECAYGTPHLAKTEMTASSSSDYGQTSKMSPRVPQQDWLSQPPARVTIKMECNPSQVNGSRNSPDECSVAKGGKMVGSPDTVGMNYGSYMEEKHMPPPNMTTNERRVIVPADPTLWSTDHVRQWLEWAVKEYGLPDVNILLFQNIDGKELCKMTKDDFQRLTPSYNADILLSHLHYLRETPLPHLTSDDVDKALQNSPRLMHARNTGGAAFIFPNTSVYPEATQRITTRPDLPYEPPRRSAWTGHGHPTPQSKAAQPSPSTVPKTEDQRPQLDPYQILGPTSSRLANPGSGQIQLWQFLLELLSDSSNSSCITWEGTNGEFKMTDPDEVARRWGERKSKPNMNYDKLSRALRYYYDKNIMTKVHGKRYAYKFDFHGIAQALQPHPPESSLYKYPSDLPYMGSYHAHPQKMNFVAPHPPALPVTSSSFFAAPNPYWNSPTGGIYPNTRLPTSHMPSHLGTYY
# Method in brief: as §1
# [5] = target: ELF1 (Homo sapiens, UniProt P32519 1-619); settings: protein: recombinant; tags: N-terminal GST; dsDNA, one strand shown
# Sequence of ELF1 (P32519 whole entry): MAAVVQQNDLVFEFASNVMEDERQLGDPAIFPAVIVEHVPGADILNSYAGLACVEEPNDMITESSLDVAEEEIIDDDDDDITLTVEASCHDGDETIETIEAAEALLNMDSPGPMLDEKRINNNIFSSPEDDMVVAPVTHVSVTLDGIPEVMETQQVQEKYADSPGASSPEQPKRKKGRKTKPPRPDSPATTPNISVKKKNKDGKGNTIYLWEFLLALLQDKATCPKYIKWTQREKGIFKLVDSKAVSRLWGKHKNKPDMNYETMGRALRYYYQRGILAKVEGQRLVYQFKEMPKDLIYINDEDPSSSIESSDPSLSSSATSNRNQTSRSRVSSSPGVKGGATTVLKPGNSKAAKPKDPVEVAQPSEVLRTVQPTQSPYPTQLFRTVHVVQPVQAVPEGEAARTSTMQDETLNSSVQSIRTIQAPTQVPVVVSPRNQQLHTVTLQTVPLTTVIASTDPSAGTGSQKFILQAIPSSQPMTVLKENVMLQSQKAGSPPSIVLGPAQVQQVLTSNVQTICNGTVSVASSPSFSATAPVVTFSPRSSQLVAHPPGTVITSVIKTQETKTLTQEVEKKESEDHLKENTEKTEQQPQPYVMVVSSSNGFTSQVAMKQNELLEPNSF
# Method in brief: as §1
# [6] = target: T5, EHF (Homo sapiens, UniProt Q9NZC4 1-300); settings: protein: recombinant; tags: N-terminal GST; dsDNA, one strand shown
# T5 sequence: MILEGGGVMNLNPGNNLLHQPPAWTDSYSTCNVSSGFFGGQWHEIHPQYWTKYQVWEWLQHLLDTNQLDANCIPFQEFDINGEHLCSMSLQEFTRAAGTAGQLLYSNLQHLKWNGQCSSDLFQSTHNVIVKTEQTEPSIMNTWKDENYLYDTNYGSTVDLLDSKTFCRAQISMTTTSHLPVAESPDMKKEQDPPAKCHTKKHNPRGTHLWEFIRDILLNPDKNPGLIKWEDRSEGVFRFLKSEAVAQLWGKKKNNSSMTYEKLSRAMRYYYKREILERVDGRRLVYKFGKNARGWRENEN
# Method in brief: as §1
# [7] = target: SPI1 (Homo sapiens, UniProt P17947 1-270); settings: protein: recombinant; tags: N-terminal GST; dsDNA, one strand shown
# Method in brief: as §1
# [8] = target: SPIB (Homo sapiens, UniProt Q01892 1-262); settings: protein: recombinant; tags: N-terminal GST; dsDNA, one strand shown
# Sequence of SPIB (Q01892 whole entry): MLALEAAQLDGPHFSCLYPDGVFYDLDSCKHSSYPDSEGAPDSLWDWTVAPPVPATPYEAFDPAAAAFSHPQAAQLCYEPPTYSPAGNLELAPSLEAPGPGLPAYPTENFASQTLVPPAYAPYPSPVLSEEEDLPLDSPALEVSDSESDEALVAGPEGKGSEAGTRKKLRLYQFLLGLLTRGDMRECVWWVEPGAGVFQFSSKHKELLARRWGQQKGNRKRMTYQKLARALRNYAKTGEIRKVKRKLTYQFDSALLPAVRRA
# Method in brief: as §1
# [9] = target: T6, ELK3 (Homo sapiens, UniProt P41970 1-407); settings: protein: recombinant; tags: N-terminal GST; dsDNA, one strand shown
# T6 sequence: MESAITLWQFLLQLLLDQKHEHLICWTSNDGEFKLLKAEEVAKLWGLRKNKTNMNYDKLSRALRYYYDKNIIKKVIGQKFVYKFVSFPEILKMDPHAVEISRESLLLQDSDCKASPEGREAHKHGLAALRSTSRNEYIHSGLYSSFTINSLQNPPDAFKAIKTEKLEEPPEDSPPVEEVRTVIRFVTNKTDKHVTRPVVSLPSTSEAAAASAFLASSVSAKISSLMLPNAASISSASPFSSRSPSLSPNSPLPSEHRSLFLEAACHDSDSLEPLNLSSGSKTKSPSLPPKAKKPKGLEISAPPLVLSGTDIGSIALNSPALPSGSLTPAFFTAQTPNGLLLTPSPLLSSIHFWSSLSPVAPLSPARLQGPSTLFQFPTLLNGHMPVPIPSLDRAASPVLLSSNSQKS
# Method in brief: as §1
# [10] = target: T7, FEV (Homo sapiens, UniProt Q99581 1-238); settings: protein: recombinant; tags: N-terminal GST; dsDNA, one strand shown
# T7 sequence: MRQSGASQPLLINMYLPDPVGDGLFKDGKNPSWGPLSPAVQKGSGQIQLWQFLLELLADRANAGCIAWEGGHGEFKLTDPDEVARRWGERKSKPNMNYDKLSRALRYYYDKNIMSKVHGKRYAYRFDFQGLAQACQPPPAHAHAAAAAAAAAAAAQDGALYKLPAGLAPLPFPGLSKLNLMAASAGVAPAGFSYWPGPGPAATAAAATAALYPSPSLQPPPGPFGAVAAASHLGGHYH
# Method in brief: as §1
# [11] = target: ETV5 (Homo sapiens, UniProt P41161 1-510); settings: protein: recombinant; tags: N-terminal GST; dsDNA, one strand shown
# Sequence of ETV5 (P41161 whole entry): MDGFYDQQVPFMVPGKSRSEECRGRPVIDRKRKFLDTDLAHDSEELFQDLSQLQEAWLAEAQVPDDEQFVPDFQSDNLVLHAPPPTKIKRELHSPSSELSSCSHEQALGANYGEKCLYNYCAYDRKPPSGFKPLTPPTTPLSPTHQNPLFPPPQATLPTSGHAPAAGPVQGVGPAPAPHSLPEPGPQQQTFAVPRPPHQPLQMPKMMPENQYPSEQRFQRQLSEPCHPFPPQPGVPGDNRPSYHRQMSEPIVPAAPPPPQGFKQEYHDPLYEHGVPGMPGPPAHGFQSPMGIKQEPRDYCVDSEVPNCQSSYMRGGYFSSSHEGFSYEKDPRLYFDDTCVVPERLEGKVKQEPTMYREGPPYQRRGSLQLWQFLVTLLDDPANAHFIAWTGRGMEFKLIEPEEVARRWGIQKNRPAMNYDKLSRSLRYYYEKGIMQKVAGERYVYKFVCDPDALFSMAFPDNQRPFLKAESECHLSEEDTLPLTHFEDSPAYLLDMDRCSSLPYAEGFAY
# Method in brief: as §1
# [12] = target: HSF1 (Homo sapiens, UniProt Q00613 1-529); settings: protein: recombinant; tags: N-terminal GST; chain copies: 3; dsDNA, one strand shown
# Sequence of HSF1 (Q00613 whole entry): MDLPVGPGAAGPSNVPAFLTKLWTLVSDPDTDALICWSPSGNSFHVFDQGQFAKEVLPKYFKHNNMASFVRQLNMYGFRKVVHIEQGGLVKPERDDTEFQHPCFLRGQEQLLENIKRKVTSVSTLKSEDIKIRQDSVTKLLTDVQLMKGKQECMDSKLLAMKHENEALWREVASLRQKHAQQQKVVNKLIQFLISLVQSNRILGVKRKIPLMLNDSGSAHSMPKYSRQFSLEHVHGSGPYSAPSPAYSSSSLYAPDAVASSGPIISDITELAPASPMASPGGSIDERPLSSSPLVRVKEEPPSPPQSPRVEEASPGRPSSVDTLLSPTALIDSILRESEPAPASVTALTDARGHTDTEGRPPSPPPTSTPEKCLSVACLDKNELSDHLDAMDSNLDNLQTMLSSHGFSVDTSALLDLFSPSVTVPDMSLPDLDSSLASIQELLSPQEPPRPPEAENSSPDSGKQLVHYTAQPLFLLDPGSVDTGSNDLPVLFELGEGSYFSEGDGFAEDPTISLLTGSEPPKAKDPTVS
# Method in brief: as §1
# [13] = target: T8, SPIC (Homo sapiens, UniProt Q8N5J4 1-248); settings: protein: recombinant; tags: N-terminal GST; dsDNA, one strand shown
# T8 sequence: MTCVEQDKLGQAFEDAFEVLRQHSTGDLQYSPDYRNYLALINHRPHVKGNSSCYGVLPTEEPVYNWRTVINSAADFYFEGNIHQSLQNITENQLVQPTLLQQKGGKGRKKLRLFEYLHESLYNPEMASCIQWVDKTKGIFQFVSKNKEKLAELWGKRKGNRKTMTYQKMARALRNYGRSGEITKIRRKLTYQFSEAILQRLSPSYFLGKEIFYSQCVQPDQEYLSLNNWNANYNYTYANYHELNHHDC
# Method in brief: as §1
# [14] = target: ELF4 (Homo sapiens, UniProt Q99607 1-663); settings: protein: recombinant; tags: N-terminal GST; dsDNA, one strand shown
# Sequence of ELF4 (Q99607 whole entry): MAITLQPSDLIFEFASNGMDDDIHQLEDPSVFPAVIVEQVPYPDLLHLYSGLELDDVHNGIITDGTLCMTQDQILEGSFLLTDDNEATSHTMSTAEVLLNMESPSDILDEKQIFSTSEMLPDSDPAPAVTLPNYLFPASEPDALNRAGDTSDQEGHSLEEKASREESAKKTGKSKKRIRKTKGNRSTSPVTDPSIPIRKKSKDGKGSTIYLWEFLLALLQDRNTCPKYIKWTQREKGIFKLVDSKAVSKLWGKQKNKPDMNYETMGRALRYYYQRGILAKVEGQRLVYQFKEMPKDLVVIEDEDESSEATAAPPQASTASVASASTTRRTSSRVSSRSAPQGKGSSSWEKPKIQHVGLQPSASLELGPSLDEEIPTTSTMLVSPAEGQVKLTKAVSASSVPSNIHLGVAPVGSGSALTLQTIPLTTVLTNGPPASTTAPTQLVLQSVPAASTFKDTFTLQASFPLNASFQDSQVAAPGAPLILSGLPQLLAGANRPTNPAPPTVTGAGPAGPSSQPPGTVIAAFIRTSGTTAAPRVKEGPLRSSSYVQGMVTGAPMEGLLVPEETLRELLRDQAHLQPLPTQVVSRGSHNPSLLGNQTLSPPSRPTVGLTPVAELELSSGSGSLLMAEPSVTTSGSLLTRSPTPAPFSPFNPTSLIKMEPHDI
# Method in brief: as §1
# [15] = target: T9, ELK4 (Homo sapiens, UniProt P28324-2 1-405); settings: protein: recombinant; tags: N-terminal GST; dsDNA, one strand shown
# T9 sequence: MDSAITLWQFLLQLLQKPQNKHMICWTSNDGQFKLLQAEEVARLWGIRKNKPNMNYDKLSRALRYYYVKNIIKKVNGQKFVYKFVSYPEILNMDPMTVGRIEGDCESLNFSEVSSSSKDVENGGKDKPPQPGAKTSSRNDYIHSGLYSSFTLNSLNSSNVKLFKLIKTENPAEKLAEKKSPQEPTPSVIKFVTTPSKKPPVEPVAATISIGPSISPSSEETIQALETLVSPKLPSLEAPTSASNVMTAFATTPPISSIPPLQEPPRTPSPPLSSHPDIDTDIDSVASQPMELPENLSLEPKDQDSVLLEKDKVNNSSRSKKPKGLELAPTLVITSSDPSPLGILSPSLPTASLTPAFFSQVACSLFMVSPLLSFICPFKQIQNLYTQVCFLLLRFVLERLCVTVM
# Method in brief: as §1
# [16] = target: T10, ETV2 (Homo sapiens, UniProt O00321 1-342); settings: protein: recombinant; tags: N-terminal GST; dsDNA, one strand shown
# T10 sequence: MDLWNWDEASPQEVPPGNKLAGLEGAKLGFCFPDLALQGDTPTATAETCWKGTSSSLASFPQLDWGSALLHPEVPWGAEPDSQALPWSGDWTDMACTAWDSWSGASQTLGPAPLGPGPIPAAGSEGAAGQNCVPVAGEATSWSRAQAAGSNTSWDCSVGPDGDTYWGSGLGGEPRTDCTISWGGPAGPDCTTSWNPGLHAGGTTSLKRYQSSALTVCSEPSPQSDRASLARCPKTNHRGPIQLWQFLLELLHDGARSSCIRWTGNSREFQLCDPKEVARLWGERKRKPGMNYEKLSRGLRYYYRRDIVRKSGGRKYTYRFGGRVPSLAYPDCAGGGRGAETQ
# Method in brief: as §1
# [17] = target: T11, ELF3 (Homo sapiens, UniProt P78545 1-371); settings: protein: recombinant; tags: N-terminal GST; dsDNA, one strand shown
# T11 sequence: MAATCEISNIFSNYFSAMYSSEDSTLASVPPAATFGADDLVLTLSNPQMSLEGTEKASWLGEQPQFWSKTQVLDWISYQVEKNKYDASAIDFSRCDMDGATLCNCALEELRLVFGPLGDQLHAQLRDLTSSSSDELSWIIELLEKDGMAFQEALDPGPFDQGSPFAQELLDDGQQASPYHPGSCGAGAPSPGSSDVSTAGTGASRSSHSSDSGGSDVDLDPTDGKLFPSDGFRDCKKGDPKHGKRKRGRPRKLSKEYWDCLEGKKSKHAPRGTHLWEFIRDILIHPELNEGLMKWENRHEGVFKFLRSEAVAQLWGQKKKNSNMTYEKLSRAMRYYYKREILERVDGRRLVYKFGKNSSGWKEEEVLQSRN
# Method in brief: as §1
# [18] = target: CRX (Homo sapiens, UniProt O43186 1-299); settings: protein: recombinant; tags: N-terminal GST; dsDNA, one strand shown
# Sequence of CRX (O43186 whole entry): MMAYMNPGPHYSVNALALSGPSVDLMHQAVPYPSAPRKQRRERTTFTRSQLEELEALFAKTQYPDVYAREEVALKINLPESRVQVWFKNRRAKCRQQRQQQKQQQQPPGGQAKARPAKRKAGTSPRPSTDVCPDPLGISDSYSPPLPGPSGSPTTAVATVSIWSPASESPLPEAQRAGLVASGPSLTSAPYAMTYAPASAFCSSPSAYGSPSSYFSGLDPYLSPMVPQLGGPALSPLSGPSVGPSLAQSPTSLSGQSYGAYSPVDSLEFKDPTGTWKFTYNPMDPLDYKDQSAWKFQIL
# Method in brief: as §1
# [19] = target: ETV1 (Homo sapiens, UniProt P50549 1-477); settings: protein: recombinant; tags: N-terminal GST; dsDNA, one strand shown
# Sequence of ETV1 (P50549 whole entry): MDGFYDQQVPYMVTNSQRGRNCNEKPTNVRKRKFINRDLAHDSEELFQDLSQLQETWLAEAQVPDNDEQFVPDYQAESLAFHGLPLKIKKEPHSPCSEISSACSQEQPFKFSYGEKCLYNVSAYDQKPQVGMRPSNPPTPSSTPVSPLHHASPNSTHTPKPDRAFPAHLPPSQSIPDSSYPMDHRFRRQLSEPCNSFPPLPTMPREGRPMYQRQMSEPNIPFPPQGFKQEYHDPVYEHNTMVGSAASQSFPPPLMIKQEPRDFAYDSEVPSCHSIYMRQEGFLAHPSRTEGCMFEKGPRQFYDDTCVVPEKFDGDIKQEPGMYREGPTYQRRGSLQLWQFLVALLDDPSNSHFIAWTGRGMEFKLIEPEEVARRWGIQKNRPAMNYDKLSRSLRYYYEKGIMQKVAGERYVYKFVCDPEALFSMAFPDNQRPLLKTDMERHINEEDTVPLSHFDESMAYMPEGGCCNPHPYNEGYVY
# Method in brief: as §1
sequence,measurement,setting,value
ACTAGC,binding signal,[1],"1.23 fold enrichment (6-mer frequency, TF over GST control)"
same,binding signal,[2],"1.18 fold enrichment (6-mer frequency, TF over GST control)"
same,binding signal,[3],"1.26 fold enrichment (6-mer frequency, TF over GST control)"
same,binding signal,[4],"1.21 fold enrichment (6-mer frequency, TF over GST control)"
same,binding signal,[5],"1.15 fold enrichment (6-mer frequency, TF over GST control)"
same,binding signal,[6],"1.11 fold enrichment (6-mer frequency, TF over GST control)"
same,binding signal,[7],"1.28 fold enrichment (6-mer frequency, TF over GST control)"
same,binding signal,[8],"1.22 fold enrichment (6-mer frequency, TF over GST control)"
same,binding signal,[9],"1.1 fold enrichment (6-mer frequency, TF over GST control)"
same,binding signal,[10],"1.11 fold enrichment (6-mer frequency, TF over GST control)"
same,binding signal,[11],"1.2 fold enrichment (6-mer frequency, TF over GST control)"
same,binding signal,[12],"1.32 fold enrichment (6-mer frequency, TF over GST control)"
same,binding signal,[13],"1.17 fold enrichment (6-mer frequency, TF over GST control)"
same,binding signal,[14],"1.17 fold enrichment (6-mer frequency, TF over GST control)"
same,binding signal,[15],"1.24 fold enrichment (6-mer frequency, TF over GST control)"
same,binding signal,[16],"1.3 fold enrichment (6-mer frequency, TF over GST control)"
same,binding signal,[17],"1.01 fold enrichment (6-mer frequency, TF over GST control)"
same,binding signal,[18],"1.11 fold enrichment (6-mer frequency, TF over GST control)"
same,binding signal,[19],"1.19 fold enrichment (6-mer frequency, TF over GST control)"
